Reference: PubChem BioAssay AID1566 (Sanford-Burnham Center for Chemical Genomics, 2009)
Out of some 290,000 compounds screened, about 1,800 (0.62%) were called active. The sample holds actives, similar compounds and a random draw of the others, so the mix is not that of the screen. Cut-off read from the data, not from the text of the source: active = inhibition above about 50%; inactive = the rest.

test: NOD2 signaling inhibitors, cell-based, luminescence, uHTS, HEK293 (AID 1566); conditions: HEK293 NOD2/NF-kB luciferase reporter, at 4 µM, stronger effect = higher value

SMILES	inhibition
CCN(Cc1ccccc1)C(=O)Cn1c(=O)n(CCC(=O)N2CCCCC2)c(=O)c2sccc21	1.5% (inactive)
Cc1ccc(-n2nc(C)c3c(=O)[nH]c(C(F)(F)F)nc32)cc1	32.3% (inactive)
COc1cc(/C=C2/CC/C(=C/c3ccc(O)c(OC)c3)C2=O)ccc1O	-69.1% (inactive)
CCCc1ccc(-c2cc(C(=O)Nc3ccc([N+](=O)[O-])cn3)c3ccccc3n2)cc1	-29.8% (inactive)
COc1ccc(NC(=O)CSc2ncnc3c2sc2ccccc23)c(OC)c1	-3.6% (inactive)
Cc1ccc(NC(=O)C(CC(C)C)NC(N)=O)cc1Cl (stereo not given)	-3.3% (inactive)
C=CCNC(=S)NNC(=O)COc1ccc2cc(Br)ccc2c1	-39.9% (inactive)
CCCc1cc(C(=O)Nc2ccc(C(=O)c3ccc(F)cc3)cc2)n(C)n1	18.5% (inactive)
CCCc1cc(C(=O)Nc2ccc(C(=O)c3ccc(C)cc3)cc2)n(C)n1	23.6% (inactive)
OCCN1CCN(Cc2cc(Cl)c3cccnc3c2O)CC1	-47.1% (inactive)
COc1cccc(/C=N/NC(=O)C[n+]2ccccc2)c1O	1% (inactive)
Cc1ccccc1OCC(=O)Nc1ccc(C(=O)Nc2ccccc2C(=O)O)cc1	33.3% (inactive)
CCN(CC)CCNC(=O)c1cccc(NC(=O)C(=O)c2ccccc2NC(C)=O)c1	3.6% (inactive)
COC(=O)c1ccc(CC(=O)c2ccc(O)cc2O)o1	43.8% (inactive)
O=C(Nc1cc(S(=O)(=O)N2CCCC2)ccc1OCC(F)(F)F)c1ccccc1F	6.6% (inactive)
COCCSc1nnc(NC(=O)C2CC(=O)N(CCc3ccc(F)cc3)C2)s1 (stereo not given)	16.7% (inactive)
COC(=O)C1=C(C)N(CCc2ccc(OC)cc2)C(=O)C1	-0.9% (inactive)
COc1ccc(Nc2cc3n(c(=O)n2)CCc2cc(OC)c(OC)cc2-3)cc1	-35.6% (inactive)
COc1ccc(O)c(-c2[nH]ncc2C(=O)c2ccccc2C)c1	5.8% (inactive)
Cc1cc(-n2c(C)cc(C(=O)CSc3nc4ccccc4c(=O)n3Cc3ccco3)c2C)no1	18.1% (inactive)

SMILES	inhibition
CCOC(=O)Cc1nnc2c(Nc3ccc(C)cc3)nc3nonc3n12	-2.9% (inactive)
Cc1nc2scc(C)n2c(=O)c1S(=O)(=O)Nc1ccc(N2CCOCC2)c(Cl)c1	51.2% (active)
CCOc1ccc(CN(C(=O)c2oc3ccccc3c2C)C2CCS(=O)(=O)C2)cc1 (stereo not given)	-8.4% (inactive)
CC1CC(C)CN(C(=O)c2nn(C)c3c2CSc2ccccc2-3)C1 (stereo not given)	51.5% (active)
CCn1c(=O)c(C(=O)Nc2ccccc2S(N)(=O)=O)c(O)c2ccccc21	-12.7% (inactive)
Cc1cccc(NS(=O)(=O)c2ccc(NC(=O)N3CCCCC3)cc2)c1	33.7% (inactive)
Cc1ccc2[nH]c3c(NCc4ccccc4)ncnc3c2c1	39.4% (inactive)
COCCn1c(C)cc(C2=NNC(=NC3CC3)SC2)c1C	94% (active)
Cc1cccc(C2(c3cccc(C)c3)CC2C(=O)Nc2ccc([N+](=O)[O-])cc2O)c1 (stereo not given)	48.8% (inactive)
Cc1ccc(C#N)c(SCc2nnc(-c3ccc(Cl)cc3)o2)n1	67.8% (active)
Cn1c(=O)c2c(nc(SCC(=O)O)n2Cc2cc3c(cc2Cl)OCO3)n(C)c1=O	3% (inactive)
CCn1cnc2cc(NS(=O)(=O)c3ccc(OC)c(OC)c3)ccc21	0% (inactive)
COc1cc(-c2nc(-c3ccccn3)no2)cc(OC)c1OC	-18.2% (inactive)
COc1ccc(/C=C2\CCC/C(=C\c3ccc(OC)c(OC)c3OC)C2=O)c(OC)c1OC	-10.3% (inactive)
CC(C)CCNC(=O)c1cc(S(=O)(=O)N2CCc3ccccc32)cn1C	26.2% (inactive)
CCCS(=O)(=O)c1nc(S(=O)(=O)c2ccc(C)cc2)c(N2CCN(CC)CC2)s1	-12.7% (inactive)
CCc1ccc(N(C(=O)Cn2nnc(-c3ccccc3)n2)C(C(=O)NC2CCCCC2)c2ccccn2)cc1 (stereo not given)	5.5% (inactive)
CC(C)(C)c1ccc(C(=O)NNC(=O)c2cccc(-n3cnnn3)c2)cc1	13.7% (inactive)
Cc1nn(-c2ccccc2)c(Cl)c1/C=N/NC(=O)OC(C)(C)C	-73.9% (inactive)
O=C(CCNS(=O)(=O)c1ccc(Br)cc1)NCCc1ccc(Cl)cc1	-1.7% (inactive)

SMILES	inhibition
CCOC(=O)c1ccc(CC(=O)c2ccc(O)cc2O)o1	67.3% (active)
Cc1noc(C)c1C(=O)NCc1ccccc1	16.6% (inactive)
COc1ccc(NC(=O)COC(=O)C2CC(=O)N(c3ccc(OC(C)C)cc3)C2)cc1 (stereo not given)	6.7% (inactive)
COc1ccc(CS(=O)(=O)/C(Cl)=C(/Cl)C(=O)Nc2ccc(OC)nc2)cc1	79.2% (active)
Cc1ccc(C(=O)CSc2nnc3ccccn23)c(C)c1	-52.8% (inactive)
Cc1cc(C(=O)CN2C(=O)c3ccccc3C2=O)c(C)n1Cc1cccs1	19% (inactive)
CC(=O)N1CCN(c2ccc(NC(=O)c3ccc(C(C)(C)C)cc3)cc2)CC1	3.5% (inactive)
C/C(Cn1nnc([N+](=O)[O-])n1)=N\NC(=O)c1cccc(Cl)c1	48.8% (inactive)
O=C(NCC1OCCc2ccccc21)c1ccc(NC(=O)c2cccc(Br)c2)cc1 (stereo not given)	2.8% (inactive)
O=C1CCN(Cc2ccc([N+](=O)[O-])cc2)CCN1[C@H](CO)c1ccccc1	8.7% (inactive)
COc1ccccc1C1=NC(c2ccc(F)cc2)N=C1C (stereo not given)	-33.6% (inactive)
CC1=CC(=C2C(=O)c3ccccc3C2=O)C=C(C)O1	-31.6% (inactive)
COc1ccc(-c2nn(C)c(=O)c3ccccc23)cc1NC(=O)COc1ccccc1	31.2% (inactive)
O=C(Nc1nc2cc3c(cc2s1)OCCO3)c1cccc(N2C(=O)CCC2=O)c1	-37.4% (inactive)
COc1ccc(-n2c(C)cc(/C=C3\SC(=S)NC3=O)c2C)cc1	-195% (inactive)
CC(=O)Nc1cc2c(=O)n(Cc3ccccc3)c(C)nc2cc1N1CCOCC1	9.5% (inactive)
CC(=O)Nc1ccc(NC(=O)C2CCC(CNS(=O)(=O)c3cccc4nsnc34)CC2)cc1 (stereo not given)	-8.1% (inactive)
O=c1cc(CSc2nc3ccccc3c(=O)[nH]2)c2ccc(O)cc2o1	70.3% (active)
O=C(Cn1ncc2c3ccccc3n(Cc3ccc(F)cc3)c2c1=O)N1CCN(c2ncccn2)CC1	15.9% (inactive)
Cc1cccnc1Nc1ncnc(N)c1[N+](=O)[O-]	3.6% (inactive)
